Results on 13 compounds are retold here after PubChem BioAssay.

A short description of assay [1]: binders of probe aFSTL3 on microarray, primary screen, stem cell growth factor project, biochemical, small-molecule microarray, fluorescence 635/667 (AID 1064).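 Note: measures binding of the biotinylated anti-FSTL3 antibody to printed compounds.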 To be noted: higher = more signal.
Assay [2] can be described thus: binders from COS7 lysate, DM2A8 probe, primary screen, torsin A project, cell lysate, small-molecule microarray, fluorescence 635/667 (AID 1065). To be noted: higher = more signal, COS7 lysate expressing mutant human TOR1A.
Assay [3] can be described thus: binders of probe aFGF2 on microarray, primary screen, stem cell growth factor project, biochemical, small-molecule microarray, fluorescence 635/667 (AID 1067).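 Note: measures binding of biotinylated aFGF2 protein to printed compounds on slides; z-score merges feature fluorescence and signal-to-noise across triplicate slides.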 Conditions: higher = more signal.
A short description of assay [4]: binders of probe aFGF10 on microarray, primary screen, stem cell growth factor project, biochemical, small-molecule microarray, fluorescence 635/667 (AID 1071).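 Note: score merges 667 nm spot intensity and signal to noise from triplicate slides.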 Conditions: higher = more signal.
Assay [5] has as its target Neurogenic locus notch homolog protein 2 (Homo sapiens) (UniProt Q04721). Briefly: Notch2 binders on small-molecule microarrays, primary screen, biochemical, small-molecule microarray, 635 nm fluorescence, stem cell growth factors (AID 1073). To be noted: Notch2 binding, higher = more signal.
In assay [6] the target is Pro-neuregulin-1, membrane-bound isoform (Homo sapiens) (UniProt Q02297). Briefly: NRG1 binders on small-molecule microarrays, primary screen, psychiatric disease protein project, biochemical, small-molecule microarray, fluorescence 635/667 (AID 1075).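 Note: score combines 667 nm spot fluorescence with signal to noise.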 Conditions: NRG1 binding, 635 nm fluorescence, higher = more signal.
Assay [7] has as its system Neuregulin-1 EGF-like domain. Briefly: binders of neuregulin-1 EGF-like domain, primary screen, biochemical, small-molecule microarray, 635 nm fluorescence (AID 1081).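 Note: binding of the protein to compounds printed on small-molecule microarray slides.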 Conditions: small-molecule microarray binding, higher = more signal.
Assay [8] in a line: FRG1 promoter luciferase signal modulators, primary screen, FRG1 inhibition for FSHD, cell-based, C2C12 myotubes, firefly/Renilla luciferase, luminescence (AID 1084). To be noted: higher = more signal, called active from +8 up or from −8 down.
Assay [9] in a line: binders of probe aFST on microarray, primary screen, stem cell growth factor project, biochemical, small-molecule microarray, fluorescence 635/667 (AID 1086).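 Note: score merges 667 nm fluorescence with signal-to-noise of each printed compound spot.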 Conditions: higher = more signal.
A short description of assay [10]: binders of probe aHhip on microarray, primary screen, stem cell growth factor project, biochemical, small-molecule microarray, fluorescence 635/667 (AID 1087).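 Note: score merges spot fluorescence at 667nm with spot signal to noise ratio.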 Conditions: higher = more signal.

Active and inactive are the calls of the source.

Chain of Pro-neuregulin-1, membrane-bound isoform (Homo sapiens) (Q02297 whole entry, looked up, the tested form may be a part, canonical isoform): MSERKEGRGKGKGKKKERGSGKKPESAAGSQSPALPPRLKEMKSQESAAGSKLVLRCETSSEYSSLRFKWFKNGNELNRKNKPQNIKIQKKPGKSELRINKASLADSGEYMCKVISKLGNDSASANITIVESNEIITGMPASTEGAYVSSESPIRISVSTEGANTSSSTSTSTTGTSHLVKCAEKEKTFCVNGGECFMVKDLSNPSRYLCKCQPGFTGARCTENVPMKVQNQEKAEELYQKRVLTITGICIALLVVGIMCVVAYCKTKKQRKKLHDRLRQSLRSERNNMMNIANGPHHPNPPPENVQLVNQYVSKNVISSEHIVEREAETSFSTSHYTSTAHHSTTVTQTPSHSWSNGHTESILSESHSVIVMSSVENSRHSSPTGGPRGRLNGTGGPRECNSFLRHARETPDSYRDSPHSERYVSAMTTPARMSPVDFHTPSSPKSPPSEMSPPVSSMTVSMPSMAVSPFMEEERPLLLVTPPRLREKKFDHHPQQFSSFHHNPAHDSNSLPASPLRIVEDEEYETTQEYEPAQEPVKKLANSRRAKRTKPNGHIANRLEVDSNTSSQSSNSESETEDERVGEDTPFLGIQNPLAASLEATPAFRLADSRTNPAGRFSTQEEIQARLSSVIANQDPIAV
Chain of Neurogenic locus notch homolog protein 2 (Homo sapiens) (Q04721 whole entry, looked up, canonical isoform): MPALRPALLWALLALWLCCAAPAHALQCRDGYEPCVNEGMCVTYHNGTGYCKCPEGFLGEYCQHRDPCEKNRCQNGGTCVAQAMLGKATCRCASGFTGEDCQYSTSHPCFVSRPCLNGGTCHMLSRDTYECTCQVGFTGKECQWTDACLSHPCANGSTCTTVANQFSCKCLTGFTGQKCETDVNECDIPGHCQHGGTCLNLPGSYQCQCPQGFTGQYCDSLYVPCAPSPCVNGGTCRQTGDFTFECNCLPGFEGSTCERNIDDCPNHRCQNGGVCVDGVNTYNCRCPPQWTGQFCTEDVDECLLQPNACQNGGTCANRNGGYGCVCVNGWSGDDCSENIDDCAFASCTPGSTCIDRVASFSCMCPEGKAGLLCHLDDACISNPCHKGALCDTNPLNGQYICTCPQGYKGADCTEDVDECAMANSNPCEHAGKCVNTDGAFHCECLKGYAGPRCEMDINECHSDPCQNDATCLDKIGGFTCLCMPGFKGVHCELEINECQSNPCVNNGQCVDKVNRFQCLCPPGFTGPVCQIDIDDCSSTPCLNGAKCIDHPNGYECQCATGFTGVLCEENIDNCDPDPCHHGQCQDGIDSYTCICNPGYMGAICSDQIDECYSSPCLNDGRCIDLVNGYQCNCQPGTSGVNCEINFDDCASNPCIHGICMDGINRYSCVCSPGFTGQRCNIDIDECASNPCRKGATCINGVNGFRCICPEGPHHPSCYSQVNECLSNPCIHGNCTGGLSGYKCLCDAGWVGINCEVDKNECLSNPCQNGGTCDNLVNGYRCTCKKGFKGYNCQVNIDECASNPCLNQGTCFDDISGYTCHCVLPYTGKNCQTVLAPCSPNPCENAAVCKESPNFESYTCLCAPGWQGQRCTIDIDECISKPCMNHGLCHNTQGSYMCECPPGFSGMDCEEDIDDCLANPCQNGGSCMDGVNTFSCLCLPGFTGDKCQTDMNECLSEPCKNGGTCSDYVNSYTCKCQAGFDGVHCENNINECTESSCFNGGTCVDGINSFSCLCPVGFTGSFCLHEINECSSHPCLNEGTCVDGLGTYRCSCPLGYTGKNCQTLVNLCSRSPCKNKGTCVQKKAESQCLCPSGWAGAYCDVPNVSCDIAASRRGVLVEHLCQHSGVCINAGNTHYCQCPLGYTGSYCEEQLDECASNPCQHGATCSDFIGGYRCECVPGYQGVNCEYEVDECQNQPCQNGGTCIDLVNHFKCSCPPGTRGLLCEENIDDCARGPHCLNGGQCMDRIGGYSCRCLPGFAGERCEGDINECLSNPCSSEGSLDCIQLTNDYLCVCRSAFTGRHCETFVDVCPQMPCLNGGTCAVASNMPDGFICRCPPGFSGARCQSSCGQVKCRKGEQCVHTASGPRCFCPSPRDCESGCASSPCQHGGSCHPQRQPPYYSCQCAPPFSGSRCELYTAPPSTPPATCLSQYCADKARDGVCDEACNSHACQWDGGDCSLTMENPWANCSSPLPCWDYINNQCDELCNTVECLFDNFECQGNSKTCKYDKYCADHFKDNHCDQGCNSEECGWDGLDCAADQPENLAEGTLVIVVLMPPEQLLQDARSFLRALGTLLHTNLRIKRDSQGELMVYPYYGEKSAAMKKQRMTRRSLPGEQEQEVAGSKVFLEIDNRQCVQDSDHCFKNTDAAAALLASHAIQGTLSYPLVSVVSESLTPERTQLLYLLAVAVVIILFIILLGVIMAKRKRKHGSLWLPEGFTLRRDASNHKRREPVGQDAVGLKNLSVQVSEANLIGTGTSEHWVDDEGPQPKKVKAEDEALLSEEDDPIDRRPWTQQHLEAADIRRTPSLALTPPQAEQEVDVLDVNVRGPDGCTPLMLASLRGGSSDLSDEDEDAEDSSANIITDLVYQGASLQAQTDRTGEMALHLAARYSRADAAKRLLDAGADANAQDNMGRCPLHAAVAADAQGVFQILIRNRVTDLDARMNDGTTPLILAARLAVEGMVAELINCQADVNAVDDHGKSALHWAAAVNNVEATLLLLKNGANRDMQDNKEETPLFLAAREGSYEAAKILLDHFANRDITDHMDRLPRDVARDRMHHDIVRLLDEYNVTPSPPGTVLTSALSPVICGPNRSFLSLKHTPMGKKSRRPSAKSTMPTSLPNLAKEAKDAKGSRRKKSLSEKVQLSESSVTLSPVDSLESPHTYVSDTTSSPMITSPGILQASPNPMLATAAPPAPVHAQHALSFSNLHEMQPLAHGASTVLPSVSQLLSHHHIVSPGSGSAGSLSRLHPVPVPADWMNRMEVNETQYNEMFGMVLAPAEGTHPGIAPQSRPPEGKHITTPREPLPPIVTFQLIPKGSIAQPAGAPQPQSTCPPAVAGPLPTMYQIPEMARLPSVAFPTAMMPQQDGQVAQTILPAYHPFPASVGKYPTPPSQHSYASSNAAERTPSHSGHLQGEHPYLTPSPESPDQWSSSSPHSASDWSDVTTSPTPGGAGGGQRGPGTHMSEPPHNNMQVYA

With `COC(=O)Cn1c(C(=O)N(C)C)cc2c1C[C@H]1CN(C(=O)c3ccccc3)[C@@](Cc3ccc(F)cc3)(C(=O)OC)[C@@H]21`, the composite z-score in assay [1] was 0.0501; in assay [2], -0.152; in assay [3] it was 0.154; in [4], 1.24; in [5], 1.65; in assay [6], 0.88. In addition, the composite z-score in [7] was 1.13; in [9], 0.114; in assay [10], -0.15. Further, the z-score in assay [8] is -0.438 (inactive).

`COCCOC(=O)N1C(=O)[C@@]2(c3cc(C#CC4(O)CCCCCC4)ccc31)[C@H](c1ccc(O)cc1)N1[C@H](c3ccccc3)[C@H](c3ccccc3)OC(=O)[C@H]1[C@@H]2C(=O)NC[C@H](O)c1ccccc1`: the composite z-score in assay [1] is -0.116; in assay [2], 0.556; in [3], -0.126; in assay [4] it was 0.666; in assay [5] it was 1.29; in assay [6], 0.463. The values for the composite z-score in [7], in assay [9] and in [10] were 1.02, 0.538 and 0.176, respectively. In addition, in assay [8], the z-score was 0.69 (inactive).

As to `C=C[C@@H](OC)[C@H](OC(=O)Nc1ccc(SC)cc1)c1ccc(O)c(F)c1`, the composite z-score is 0.0213 in [1]; 0.5 in assay [2]; -0.0024 in assay [3]; 0.362 in [4]; -0.0166 in [5]; 1.25 in assay [6]. Moreover, the composite z-score is 1.35 in [7], 0.2 in [9] and -0.069 in [10]. The z-score in assay [8] was 3.87 (inactive).

In the case of `COc1ccc(C(O)C2C=CC3C(=O)N(c4ccccc4)C(=O)C3N2Nc2ccc([N+](=O)[O-])cc2)cc1` (stereo not given), the composite z-score in assay [1] was 0.928; in [2], -0.0823; in [3], 0.25; in [4], 0.935; in assay [5], 1.64; in assay [6] it was 0.546. Moreover, the values for the composite z-score in assay [7], in [9] and in assay [10] were 1.16, 1.18 and -0.149, respectively. Moreover, the z-score in assay [8] is -1 (inactive).

Consider `COC(=O)[C@@]1(Cc2ccccc2)[C@H]2c3cc(C(=O)N(C)C)n(CCN4CNCC4=O)c3C[C@H]2CN1C(=O)c1ccccc1`, for which the composite z-score is 1.13 in [1]; 1.89 in assay [2]; 0.539 in [3]; 0.307 in assay [4]; -0.0763 in [5]; 1.71 in assay [6]. The values for the composite z-score in assay [7], in assay [9] and in assay [10] were 1.22, 2 and 0.478, respectively. The z-score in assay [8] was 0.37 (inactive).

With `CCOC(=O)C1CCCCN1` (stereo not given), the composite z-score in assay [1] is 0.267; in assay [2] it was 0.0953; in assay [3], 0.119; in assay [4], 0.989; in assay [5], 0.931; in assay [6] it was 0.153. Also, the composite z-score stood at 0.765 in assay [7], 0.74 in assay [9] and 1.96 in assay [10]. The z-score in [8] was -0.102 (inactive).

In the case of `O=C(NCC(F)(F)F)[C@@H]1c2ccccc2C(=O)N(Cc2cc(F)cc(C(F)(F)F)c2)[C@H]1c1ccc(CO)cc1`, the composite z-score in assay [1] was 0.148; in assay [2], -0.823; in assay [3] it was -0.0996; in assay [4] it was -0.762; in [5], -1; in [6] it was -0.381. The composite z-score in [7] was 1.06; in [9] it was -0.317; in assay [10], -0.218. Besides, the z-score in assay [8] is -0.0411 (inactive).

As for `COC(=O)c1c2oc(c1C(=O)OC)C(=O)N(C)Cc1cn(nn1)C[C@H](Cc1ccccc1)NC(=O)N[C@H](CO)CC2`, the composite z-score was -0.239 in assay [1]; -0.705 in assay [2]; -0.174 in [3]; -0.248 in assay [4]; -0.867 in assay [5]; -0.638 in assay [6]. The composite z-score in assay [7] was -0.717; in assay [9], -0.276; in [10], 0.0854. For the same compound, the z-score in assay [8] is -0.161 (inactive).

For `[N-]=[N+]=Nc1ccccc1[C@@H]1OC(c2ccc(OCCCO)cc2)=N[C@]1(Cc1ccccc1)C(=O)NCC(O)CO` (stereo not given in full), the composite z-score in assay [1] was determined as 1.45; in assay [2], 2.11; in [3], 0.148; in [4], 0.881; in [5] it was 0.138; in assay [6] it was 1.66. The composite z-score in [7] is 1.06; in assay [9] it was 1.25; in assay [10], 0.28. Moreover, the z-score in [8] is -0.992 (inactive).

In the case of `COc1cc(CO)cc(I)c1O[C@H]1C=C(C(=O)NCCO)C[C@@H](NCc2ccc(F)cc2)[C@@H]1O`, the composite z-score is -0.519 in [1]; 0.254 in assay [2]; 0.0062 in assay [3]; 1.34 in [4]; 0.366 in [5]; 0.406 in assay [6]. Moreover, the composite z-score was -0.0461 in [7], 0.245 in assay [9] and -0.0645 in assay [10]. In addition, the z-score in assay [8] was -1.14 (inactive).

Consider `[N-]=[N+]=NCc1ccccc1[C@@H]1OC(c2ccc(OCCCO)cc2)=N[C@]1(CCS(=O)(=O)c1ccccc1)C(=O)NCC(O)CO` (stereo not given in full), for which the composite z-score worked out at 0.445 in assay [1]; 0.92 in assay [2]; 0.067 in assay [3]; 0.367 in assay [4]; 1.53 in assay [5]; 2 in [6]. Besides, the composite z-score is 1.23 in assay [7], 0.923 in assay [9] and -0.0994 in [10]. Further, in assay [8], the z-score was -0.547 (inactive).

On to `CCOC(=O)C[C@H]1[C@H](OC(=O)Cc2ccc3c(c2)OCO3)[C@@H](NC(=O)Cc2ccc(OC)cc2)c2cc(OCCCO)ccc2N1C(=O)c1ccc2ccccc2n1`, for which the composite z-score in [1] was -0.362; in assay [2], 0.401; in assay [3] it was -0.104; in [4], 0.466; in [5], 0.255; in assay [6], 0.371. The composite z-score in assay [7] is 0.752; in assay [9], 0.103; in assay [10] it was -0.274. Further, the z-score in assay [8] is -3.56 (inactive).

Take `C=C[C@@H](COC(C)=O)N(C(=O)OC(C)(C)C)S(=O)(=O)c1ccc(Br)cc1`: the composite z-score in assay [1] is 0.0095; in assay [2], 1.66; in assay [3], -0.0005; in assay [4], 0.358; in assay [5] it was 0.401; in assay [6], 0.33. Besides, the composite z-score in assay [7] came to 1.01; in assay [9] it was 0.157; in [10] it was 0.157. Moreover, the z-score in assay [8] was -3.97 (inactive).
